Assay outcomes from PubChem.
Rows were chosen to be rich in hits. Some 31% of all compounds tested hit in one or more screens of this group.
CYP2C19 inhib: blocks human cytochrome P450 2C19. inhibition, % at 5 µM. P33261. CYP2C19 Supersomes, luciferin-H EGE luminescence, 30 min. 96,000 compounds, 21% hits;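 active = CYP2C19 inhibition above a set limit at 5 µM in the primary screen, cut at about 50% in these data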;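 note: plate controls were negative control wells for no effect and 2.5 mM tranylcypromine positive control for full effect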
CYP2C9 inhib: human CYP2C9 inhibition. 96,000 compounds, 20% hits. CYP2C9 Supersomes, luciferin-H conversion, luminescence. AID 777. P11712. inhibition, % at 5 µM;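 active = blocking of liver enzyme CYP2C9 beyond about 50% at 5 µM, limit read from the data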
Target sequence (P11712 whole entry, looked up): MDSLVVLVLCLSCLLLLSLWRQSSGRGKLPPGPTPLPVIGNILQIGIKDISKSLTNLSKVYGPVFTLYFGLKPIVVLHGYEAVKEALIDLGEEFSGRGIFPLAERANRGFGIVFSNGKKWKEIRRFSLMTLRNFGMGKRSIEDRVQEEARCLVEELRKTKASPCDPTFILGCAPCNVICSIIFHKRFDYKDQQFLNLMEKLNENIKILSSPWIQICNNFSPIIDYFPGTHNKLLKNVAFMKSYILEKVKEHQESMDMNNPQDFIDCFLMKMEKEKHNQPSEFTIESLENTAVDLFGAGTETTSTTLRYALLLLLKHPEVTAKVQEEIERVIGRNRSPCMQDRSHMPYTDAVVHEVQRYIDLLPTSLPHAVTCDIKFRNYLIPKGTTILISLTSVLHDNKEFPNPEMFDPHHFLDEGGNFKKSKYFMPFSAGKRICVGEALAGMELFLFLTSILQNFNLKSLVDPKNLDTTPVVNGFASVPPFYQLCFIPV
CYP2C9 activ: increases human cytochrome P450 2C9 activity; P11712; recombinant CYP2C9, luciferin-H conversion, luminescence; active compounds read high; factor 1 = untreated enzyme, 0 = blocked; activation factor at 5 µM; 96,000 compounds, 1.4% hits;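 active = activation factor of 2 or more for CYP2C9 at a 5 µM dose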;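 note: 0 = sulfaphenazole-blocked wells and 1 = vehicle-only wells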
CYP2C19 activ: increases human CYP2C19 enzyme activity. P33261. recombinant CYP2C19, luciferin-H EGE luminescence; active compounds read high; 0 = fully inhibited enzyme, 1 = untreated enzyme. activation factor at 5 µM. 96,000 tested, under 10 active. AID 1025;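 active = activation factor of at least 2 at 5 µM in the primary screen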;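 note: 0 = wells with 2.5 mM tranylcypromine and 1 = vehicle-only wells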
Active calls of the source: *.

SMILES	CYP2C19 inhib	CYP2C9 inhib	CYP2C9 activ	CYP2C19 activ
C=CCc1c(OC)ccc2ccc(=O)oc12	56.9*	-124.2	2.2*	0.4
COC(=O)C(CC(C)C)NC(=O)CSc1nc(-c2ccccc2)c(C#N)c(=O)[nH]1 (stereo not given)	65.4*	88.3*	0.1	0.3
Cc1[nH]n(-c2ccccc2)c(=O)c1-c1ccccc1	8.2	23.4	0.8	0.9
CCOC(=O)c1c(NC(=O)CSc2nnnn2-c2ccccc2)sc2c1CCC(C)C2 (stereo not given)	29.1	80.7*	0.2	0.7
CS(=O)(=O)NCCC1=CCCCC1	6.3	1.1	1	0.9
Cc1ccc(C(=O)ON=C2CCN(S(=O)(=O)c3ccccc3)CC2)cc1	12.3	-2.9	1	0.9
CCOC(=O)C1CCCN(c2nc(C)nc3c2oc2ccccc23)C1 (stereo not given)	57.6*	51.8*	0.5	0.4
CCOC(=O)c1ccc(-n2c(-c3ccco3)nc3ccccc3c2=O)cc1	7.8	5.7	0.9	0.9
CCOc1ccc(S(=O)(=O)Nc2ccccc2SC)c2cccnc12	2.9	70.9*	0.3	1
O=C(Nc1ccccc1Sc1ccccc1)C1CCCO1 (stereo not given)	68.8*	24.9	0.8	0.3
O=C(Nc1ccccc1)N(C1=NCCCCS1)c1cccc2ccccc12	61.3*	20.2	0.8	0.4
CCOC(=O)C1=C(C(C)=O)C(c2cccnc2)C(C#N)=C(N)O1 (stereo not given)	7.9	3.9	1	0.9
CCOC(=O)CNc1c(N2CCN(c3ccccn3)CC2)c(=O)c1=O	6.8	5.3	0.9	0.9
O=C(NCCSCc1ccccc1)c1ccc(C2SCC(=O)N2Cc2ccccc2)cc1 (stereo not given)	91.5*	97.2*	0	0.1
C=CCn1c(SCC(=O)NC)nc2sc3c(c2c1=O)CCC3	38.8	58.8*	0.4	0.6
CCN1CCCC1CN(Cc1cc2c(C)cc(C)cc2[nH]c1=O)C(=O)NC1CCCCC1 (stereo not given)	15.1	15.7	0.8	0.8
CCOC(=O)N1CCC(NC(=O)Cn2ncc3c2-c2cc(C)ccc2OC3)CC1	0.5	2.2	1	1
CCOC(=O)C1CCCN(Cc2cc(OC)c(O)c(OC)c2)C1 (stereo not given)	10.7	-5.8	1.1	0.9
Cc1ccccc1CSCC(=O)NC1CCCC1	44.4	31.3	0.7	0.6
Cn1c(=O)oc2cc(S(=O)(=O)N3CCCC(C(=O)NCc4ccc5c(c4)OCO5)C3)ccc21 (stereo not given)	7.5	67.8*	0.3	0.9
COc1ccc(/C=N/N(C(C)=O)c2nc(-c3ccc(C)cc3)cs2)cc1	73.2*	57.0*	0.4	0.3
CCOc1ccc(-c2noc(-c3ccncc3)n2)cc1OCC	70.2*	79.8*	0.2	0.3
O=C(Cc1csc(Nc2nc(=S)[nH]c3ccccc23)n1)NCc1cccc(Cl)c1	31.3	82.8*	0.2	0.7
O=C(CN1C(=O)CC(c2ccco2)Sc2ccccc21)Nc1ccc2c(c1)OCCO2 (stereo not given)	88.4*	49.4	0.5	0.1
Cc1ccc(SC(C)C(=O)NCc2cccnc2)cc1 (stereo not given)	27.3	26.0	0.7	0.7
SMILES	CYP2C19 inhib	CYP2C9 inhib	CYP2C9 activ	CYP2C19 activ
CC(C)Oc1cccc(-c2cc(C(=O)N3CCN(S(C)(=O)=O)CC3)c3ccccc3n2)c1	-5.2	11.7	0.9	1.1
Cc1ccc(CNC(=O)C2(C)Oc3ccccc3NC2=O)cc1 (stereo not given)	79.2*	90.3*	0.1	0.2
CCOc1ccc(-c2nc(C)c(C(C)=O)n2O)cc1	17.8	33.5	0.7	0.8
O=C1c2ccccc2C(Nc2ccc(Cl)cn2)N1Cc1ccccc1 (stereo not given)	81.3*	70.3*	0.3	0.2
CCc1nc(OCc2ccccc2)c2sc3nc4c(cc3c2n1)COC(C)(C)C4	3.0	-1.1	1	1
COCCN(CCOC)c1cc(C)c(C#N)c2nc3ccccc3n12	10.5	14.6	0.9	0.9
O=C(ONc1ccc(N=NC(=O)c2ccccc2O)cc1)c1ccccc1	84.3*	71.0*	0.3	0.2
COc1ccc(NC(=O)Cc2cccs2)c(OC)c1	79.2*	10.4	0.9	0.2
N#Cc1cnc(Nc2nc3ccccc3o2)nc1-c1ccccc1	20.6	61.6*	0.4	0.8
O=C(CN(Cc1cccs1)C(=O)CNS(=O)(=O)c1ccccc1)NCc1ccco1	52.5*	27.2	0.7	0.5
CCOC(=O)CCC(=O)N1CCNC(=O)C1	16.5	28.5	0.7	0.8
Cc1ccc2c(COC(=O)c3n[nH]c4ccccc34)cc(=O)oc2c1	12.2	56.7*	0.4	0.9
CC(C)OC(=O)CSc1nnc(-c2ccccc2)n1N	60.5*	14.0	0.9	0.4
COc1ccc(CCNS(=O)(=O)c2ccc3c(c2)CC(C)N3C(C)=O)cc1OC (stereo not given)	24.6	38.2	0.6	0.8
CN(C)S(=O)(=O)c1ccc(-c2cn3ccccc3n2)cc1	12.5	54.0*	0.5	0.9
COc1ccc(NC(=O)Nc2ccccc2OC)cc1	87.0*	34.4	0.7	0.1
CCOc1ccc2[nH]c(=O)c(CN(Cc3ccccc3)C(=O)N3CCCC3)cc2c1	12.2	11.2	0.9	0.9
CCn1c(SCC(=O)N/N=C/c2ccc(C)o2)nnc1-c1ccccc1	26.1	1.8	1	0.7
CC(C)=CC(=O)NCCc1ccccc1	32.3	2.7	1	0.7
Cc1nn(Cc2ccc(Cl)cc2Cl)c(C)c1NC(=O)c1ccc(COc2cc(Cl)ccc2Cl)o1	32.0	47.0	0.5	0.7
Cc1ccc(C)c(C(=O)CSc2nnnn2C(C)C)c1	66.2*	38.3	0.6	0.3
CCOC(=O)N1CCN(c2ncnc3c2oc2nc(C(C)C)c4c(c23)CCC4)CC1	86.1*	64.6*	0.4	0.1
Cc1sc2nc(CN(C(=O)c3cccs3)C3CCCC3)[nH]c(=O)c2c1C	12.0	73.8*	0.3	0.9
Cc1nc(SCc2ccc(Br)cc2)[nH]c(=O)c1C	47.1	31.9	0.7	0.5
CC(C)C(=O)Nc1c(-c2cccs2)c(=O)c2ccccc2n1C	-0.7	-14.2	1.1	1
SMILES	CYP2C19 inhib	CYP2C9 inhib	CYP2C9 activ	CYP2C19 activ
Cc1nc2sc(C(c3cccc(F)c3)N3CCOCC3)c(O)n2n1 (stereo not given)	14.1	1.0	1	0.9
Cc1ccc(NC(=O)N2C(=O)C3(OCCO3)c3ccccc32)cc1	59.9*	-3.6	1	0.4
CCOC(=O)N(C)c1ccc(C(O)(C(F)(F)F)C(F)(F)F)cc1	38.9	47.1	0.5	0.6
c1ccc(Oc2cccc(CN3CCCCC3)c2)cc1	50.0*	-8.5	1.1	0.5
COC(=O)c1ccccc1NC(=O)CSc1nnc(-c2cccc(NC(C)=O)c2)n1C	94.1*	38.7	0.6	0.1
CCCCNC(=O)COC(=O)c1ccc(Cl)c(S(=O)(=O)N2CCCC2)c1	73.6*	24.6	0.8	0.3
CC(C)CCN1CN(S(=O)(=O)c2cccs2)c2nc3ccccc3nc21	11.6	13.5	0.9	0.9
Cc1cccc(/C=N\NC(=O)c2sccc2-n2cccc2)c1	43.9	11.7	0.9	0.6
CCCCOc1ccc(/C=c2\sc3ncnn3c2=O)cc1	-1.6	10.5	0.9	1
Cc1cc(C)n(-c2c(F)c(F)c(CO)c(F)c2F)n1	-13.8	-13.0	1.1	1.1
CCc1c(C)nc2ncnn2c1NCCc1ccccc1	64.3*	42.9	0.6	0.4
